40 molecules from ChEMBL document CHEMBL1157539, “Thousands of chemical starting points for antimalarial lead identification” (Nature, 2010) can be followed below.

One experiment deals with Plasmodium falciparum. The experiment can be described thus: GSK_TCMDC: Inhibition of Plasmodium falciparum 3D7 in whole red blood cells, using parasite LDH activity as an index of growth. Test compounds present at 2uM. It counts as functional.
`CCOCc1cnc(C)nc1NCC(=O)c1c(C)[nH]c2cc(C)ccc12.I` returned an Inhibition of 89%.

With `COc1ccc2ncc(F)c(CCN3CC[C@H](NC(=O)c4ccc5c(n4)NC(=O)CS5)[C@H](O)C3)c2n1.Cl`, the Inhibition is listed as 88%.

For `CC(C)COc1ccc(Cl)cc1Cc1nc(-c2nc3ccc(CN(C)C)cc3[nH]2)co1.Cl`, the Inhibition was 97%.

For `COc1cc(Cc2cnc(N)nc2N)cc(OCCCCCCN2C(=O)c3ccccc3C2=O)c1OC`, the Inhibition turned out to be 95%.

As for `Cc1sc2ncnc(Sc3nc4ccccc4[nH]3)c2c1C`, the Inhibition worked out at 99%.

For the molecule `O=C(C=Cc1ccc(Cl)c(Cl)c1)NCCCCCN1CCC(CCCNS(=O)(=O)c2ccc(F)cc2)CC1`, the Inhibition came to 93%.

Molecule `CCCCCCCN1CC[C@@H](CCCc2ccnc3ccc(OCCN4CCOCC4)cc23)[C@@H](CC)C1.O=C(O)C(=O)O` yielded an Inhibition of 89%.

In turn, `Cn1c(-c2ccccc2)cc2c3c(N)nc(N)nc3ccc21` registered an Inhibition of 100%.

Regarding `COc1ccc2nccc(N3CCC(NCc4ccc5c(n4)NC(=O)CS5)CC3)c2n1`, the Inhibition came to 100%.

The molecule `COc1cc2c(cc1C(F)(F)F)N(C(=O)Nc1cc(F)c(F)c(-c3cccnc3)c1)CC2` had an Inhibition of 90%.

The molecule `CC(C)CNCc1cccc(-c2ccc(CNc3ccc(C(=O)c4ccccc4)cc3)cc2)c1.O=C(O)C(F)(F)F` came in with an Inhibition of 97%.

As for `C=C[C@H]1CN2CC[C@H]1C[C@@H]2[C@@H](O)c1ccnc2ccc(OC)cc12` [QUINIDINE], the Inhibition stood at 98%.

`CCCCCCN(C(=O)OCc1ccccc1)C1CCN(C(=O)OC(C)(C)C)CC1C(=O)OCC` (stereo not given) gave an Inhibition of 96%.

`COc1cccc(C2CCN(CCCCNC(=O)c3ccc(NC(=O)c4ccc(Cl)cc4)cc3)CC2)c1` displayed an Inhibition of 99%.

In turn, `O=C(/C=C/c1ccc(Cl)c(Cl)c1)NCCCCCN1CCCN(C(=O)Nc2cc(Cl)nc(Cl)c2)CC1` registered an Inhibition of 100%.

As for `Cc1c(F)cc(C(=O)NC2CC2)cc1-c1ccc2c(cnn2S(=O)(=O)c2ccc(Cl)s2)c1`, the Inhibition turned out to be 81%.

In turn, `Clc1cccc(C=NN=c2cc[nH]c3ccccc23)c1` yielded an Inhibition of 100%.

Turning to `COc1cccc(Cc2cnc3nc(N)nc(N)c3c2C)c1`, the Inhibition is listed as 94%.

`COc1ccc2[nH]ccc(=NN=Cc3ccncc3)c2c1` gave an Inhibition of 99%.

Consider `N#Cc1ccc(N2CCN(Cc3cccc(-c4ccc(-c5nc6ccccc6[nH]5)cc4)c3)CC2)nc1.O=C(O)C(F)(F)F`, for which the Inhibition is on record as 89%.

With `Cc1ccc(NC(=O)c2ccc(C(=O)NC3CCN(CC4CCCCC4)CC3)cc2)cc1.O=C(O)C(F)(F)F`, the Inhibition was determined as 93%.

In turn, `O=C(O)C(F)(F)F.O=[N+]([O-])c1cccc(CNCC2CCN(Cc3ccc(C(F)(F)F)cc3)CC2)c1` yielded an Inhibition of 100%.

As for `Fc1ccc2[nH]c(-c3ccccc3)nc2c1CN1CCC(N2CCCC2)CC1.O=CO`, the Inhibition amounted to 100%.

Turning to `Cc1ccn2c(N(Cc3ccccc3)C(=O)c3ccc(Cl)c(Cl)c3)c(-c3ccccc3)nc2c1`, the Inhibition is reported as 95%.

As to `CCc1nc(N)nc(N)c1-c1ccccc1`, the Inhibition is on record as 92%.

The molecule `O=C(Nc1ccsc1)Nc1cccc(-c2cccc(-c3nc4cc(F)ccc4[nH]3)c2)c1` showed an Inhibition of 100%.

Regarding `O=c1cc(NCCCNCc2cccc(Oc3ccccc3)c2)[nH]c2ccccc12`, the Inhibition is given as 93%.

In turn, `CC1(C)CC2CC(C)(CN2C(=O)c2cc(C(C)(C)C)nn2Cc2ccccc2)C1` (stereo not given) gave an Inhibition of 86%.

Molecule `C[C@H](NC(=O)c1c(CN2CCC(NC(=O)CC(C)(C)C)CC2)c(-c2cccs2)nc2ccccc12)C1CCCCC1` displayed an Inhibition of 91%.

On to `COc1ccc(Nc2ncc3c(-c4cccc(NC(=O)Cc5ccc(F)cc5)c4)c[nH]c3n2)cc1OC`, for which the Inhibition amounted to 100%.

As to `COc1ccc(-c2cc(C(=O)N3CCc4ccccc43)c3ccccc3n2)cc1OC`, the Inhibition was 85%.

Turning to `COc1ccc(CNc2nccc3ccc(-c4ccc(N)nc4)cc23)cc1.O=C(O)C(F)(F)F`, the Inhibition amounted to 93%.

Regarding `O=C(C=Cc1ccc(Cl)c(Cl)c1)NCCCCCN1CCCC(CCCNC(=O)c2ccc3c(c2)OCO3)C1` (stereo not given), the Inhibition is reported as 95%.

`Cc1cc(=O)[nH]c(-n2nc(C)cc2NC(=O)C2(c3ccc(Cl)cc3)CCCC2)n1` yielded an Inhibition of 96%.

As to `N[C@@H](COc1cccc2c(-c3ccncc3)c(-c3cccc(NC(=O)Nc4ccccc4)c3)nn12)c1ccccc1`, the Inhibition came to 100%.

In turn, `Cl.O=C(Nc1ccc(C2=NC3CCCCC3N2)cc1)Nc1ccc(C2=NC3CCCCC3N2)cc1` (stereo not given) came in with an Inhibition of 88%.

Molecule `CCN(CC)CCN(CCN(CC)CC)c1ccc2c(c1)Sc1c(Cl)ccc(Cl)c1S2.Cl` registered an Inhibition of 98%.

Regarding `N#Cc1ccc(C(=O)Nc2cccc(-c3ccc(CN4CCCC4)cc3)c2)cc1.O=C(O)C(F)(F)F`, the Inhibition is on record as 99%.

As for `Cc1cccc2nc(-c3cccc(-c4cccc(CNCc5cnn(-c6ccccc6)n5)c4)c3)[nH]c12.O=C(O)C(F)(F)F`, the Inhibition turned out to be 99%.

As for `CC(=NNC(=N)N)c1ccc2ccc3ccccc3c2c1.Cl`, the Inhibition turned out to be 97%.

Another experiment has as its system Plasmodium falciparum. The experiment in a line: GSK_TCMDC: Inhibition of Plasmodium falciparum Dd2 in whole red blood cells, using parasite LDH activity as an index of growth. Test compounds present at 2uM. It is filed as functional.
Molecule `CCOCc1cnc(C)nc1NCC(=O)c1c(C)[nH]c2cc(C)ccc12.I` had an Inhibition of 76%.

`COc1ccc2ncc(F)c(CCN3CC[C@H](NC(=O)c4ccc5c(n4)NC(=O)CS5)[C@H](O)C3)c2n1.Cl` gave an Inhibition of 88%.

Turning to `CC(C)COc1ccc(Cl)cc1Cc1nc(-c2nc3ccc(CN(C)C)cc3[nH]2)co1.Cl`, the Inhibition is reported as 87%.

Regarding `COc1cc(Cc2cnc(N)nc2N)cc(OCCCCCCN2C(=O)c3ccccc3C2=O)c1OC`, the Inhibition is on record as 3%.

For the molecule `Cc1sc2ncnc(Sc3nc4ccccc4[nH]3)c2c1C`, the Inhibition was determined as 100%.

For `O=C(C=Cc1ccc(Cl)c(Cl)c1)NCCCCCN1CCC(CCCNS(=O)(=O)c2ccc(F)cc2)CC1`, the Inhibition is 20%.

In turn, `CCCCCCCN1CC[C@@H](CCCc2ccnc3ccc(OCCN4CCOCC4)cc23)[C@@H](CC)C1.O=C(O)C(=O)O` gave an Inhibition of 3%.

On to `Cn1c(-c2ccccc2)cc2c3c(N)nc(N)nc3ccc21`, for which the Inhibition was determined as 30%.

With `COc1ccc2nccc(N3CCC(NCc4ccc5c(n4)NC(=O)CS5)CC3)c2n1`, the Inhibition was determined as 63%.

As for `COc1cc2c(cc1C(F)(F)F)N(C(=O)Nc1cc(F)c(F)c(-c3cccnc3)c1)CC2`, the Inhibition was 15%.

For `CC(C)CNCc1cccc(-c2ccc(CNc3ccc(C(=O)c4ccccc4)cc3)cc2)c1.O=C(O)C(F)(F)F`, the Inhibition is 0%.

For the molecule `C=C[C@H]1CN2CC[C@H]1C[C@@H]2[C@@H](O)c1ccnc2ccc(OC)cc12` [QUINIDINE], the Inhibition was 95%.

Molecule `CCCCCCN(C(=O)OCc1ccccc1)C1CCN(C(=O)OC(C)(C)C)CC1C(=O)OCC` (stereo not given) yielded an Inhibition of 96%.

`COc1cccc(C2CCN(CCCCNC(=O)c3ccc(NC(=O)c4ccc(Cl)cc4)cc3)CC2)c1` had an Inhibition of 40%.

`O=C(/C=C/c1ccc(Cl)c(Cl)c1)NCCCCCN1CCCN(C(=O)Nc2cc(Cl)nc(Cl)c2)CC1` came in with an Inhibition of 3%.

Molecule `Cc1c(F)cc(C(=O)NC2CC2)cc1-c1ccc2c(cnn2S(=O)(=O)c2ccc(Cl)s2)c1` gave an Inhibition of 50%.

With `Clc1cccc(C=NN=c2cc[nH]c3ccccc23)c1`, the Inhibition was 44%.

Consider `COc1cccc(Cc2cnc3nc(N)nc(N)c3c2C)c1`, for which the Inhibition is 76%.

On to `COc1ccc2[nH]ccc(=NN=Cc3ccncc3)c2c1`, for which the Inhibition is reported as 95%.

For `N#Cc1ccc(N2CCN(Cc3cccc(-c4ccc(-c5nc6ccccc6[nH]5)cc4)c3)CC2)nc1.O=C(O)C(F)(F)F`, the Inhibition was determined as 40%.

Regarding `Cc1ccc(NC(=O)c2ccc(C(=O)NC3CCN(CC4CCCCC4)CC3)cc2)cc1.O=C(O)C(F)(F)F`, the Inhibition came to 0%.

`O=C(O)C(F)(F)F.O=[N+]([O-])c1cccc(CNCC2CCN(Cc3ccc(C(F)(F)F)cc3)CC2)c1` yielded an Inhibition of 23%.

On to `Fc1ccc2[nH]c(-c3ccccc3)nc2c1CN1CCC(N2CCCC2)CC1.O=CO`, for which the Inhibition is recorded as 30%.

As for `Cc1ccn2c(N(Cc3ccccc3)C(=O)c3ccc(Cl)c(Cl)c3)c(-c3ccccc3)nc2c1`, the Inhibition was found to be 0%.

As for `CCc1nc(N)nc(N)c1-c1ccccc1`, the Inhibition is 1%.

Turning to `O=C(Nc1ccsc1)Nc1cccc(-c2cccc(-c3nc4cc(F)ccc4[nH]3)c2)c1`, the Inhibition came out at 41%.

On to `O=c1cc(NCCCNCc2cccc(Oc3ccccc3)c2)[nH]c2ccccc12`, for which the Inhibition is listed as 67%.

`CC1(C)CC2CC(C)(CN2C(=O)c2cc(C(C)(C)C)nn2Cc2ccccc2)C1` (stereo not given) registered an Inhibition of 77%.

Molecule `C[C@H](NC(=O)c1c(CN2CCC(NC(=O)CC(C)(C)C)CC2)c(-c2cccs2)nc2ccccc12)C1CCCCC1` yielded an Inhibition of 70%.

In the case of `COc1ccc(Nc2ncc3c(-c4cccc(NC(=O)Cc5ccc(F)cc5)c4)c[nH]c3n2)cc1OC`, the Inhibition was 90%.

The molecule `COc1ccc(-c2cc(C(=O)N3CCc4ccccc43)c3ccccc3n2)cc1OC` returned an Inhibition of 48%.

`COc1ccc(CNc2nccc3ccc(-c4ccc(N)nc4)cc23)cc1.O=C(O)C(F)(F)F` gave an Inhibition of 49%.

In turn, `O=C(C=Cc1ccc(Cl)c(Cl)c1)NCCCCCN1CCCC(CCCNC(=O)c2ccc3c(c2)OCO3)C1` (stereo not given) showed an Inhibition of 4%.

Consider `Cc1cc(=O)[nH]c(-n2nc(C)cc2NC(=O)C2(c3ccc(Cl)cc3)CCCC2)n1`, for which the Inhibition is 97%.

In turn, `N[C@@H](COc1cccc2c(-c3ccncc3)c(-c3cccc(NC(=O)Nc4ccccc4)c3)nn12)c1ccccc1` registered an Inhibition of 71%.

In turn, `Cl.O=C(Nc1ccc(C2=NC3CCCCC3N2)cc1)Nc1ccc(C2=NC3CCCCC3N2)cc1` (stereo not given) showed an Inhibition of 76%.

On to `CCN(CC)CCN(CCN(CC)CC)c1ccc2c(c1)Sc1c(Cl)ccc(Cl)c1S2.Cl`, for which the Inhibition is on record as 94%.

Regarding `N#Cc1ccc(C(=O)Nc2cccc(-c3ccc(CN4CCCC4)cc3)c2)cc1.O=C(O)C(F)(F)F`, the Inhibition is given as 0%.

In the case of `Cc1cccc2nc(-c3cccc(-c4cccc(CNCc5cnn(-c6ccccc6)n5)c4)c3)[nH]c12.O=C(O)C(F)(F)F`, the Inhibition was found to be 38%.

With `CC(=NNC(=N)N)c1ccc2ccc3ccccc3c2c1.Cl`, the Inhibition stood at 23%.
